Data from PubChem BioAssay.
For some assays here: Potency and affinity values are given separately. Inconclusive results are not listed. The list shows a part of the results. The source made the active and inactive calls. Unless noted, the rule behind the calls is not given here.

How the values were obtained:
[1] = cytotoxicity in IOSE-T80 ovarian epithelial cells, dose response, selectivity assay for PAX8 inhibitor project, cell-based, cherry-pick (AID 687032;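 active = fitted half-maximal concentration for viability loss no higher than twice the top valid dose, in every repeat run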;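 note: cells exposed to compound for 96 h before reading; 0% = neutral control wells and -100% = 2 µM mitoxantrone kill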)
[2] = inhibitors of CMV-promoter luciferase reporter, dose response, counter-screen for Pax8 inhibitor project, cell-based, HEK293, luminescence, dry powder (AID 743020;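 active = signal-lowering compounds whose fitted half-maximal concentration is at or below twice the top tested dose in every run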;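 note: HEK293 cells stably expressing the CMV luciferase reporter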)
[3] = non-specific cell cytotoxicity, dose response, cytotoxicity control for PAX8 inhibitor project, plate reader, dry powder samples (AID 743021)
[4] = IGROV1 ovarian cancer cell cytotoxicity, dose response, PAX8 inhibitor project, plate reader, dry powder samples (AID 743043);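 note: more negative means fewer viable cells or more cytotoxicity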
[5] = NIH:OVCAR-3 ovarian cancer cell cytotoxicity, dose response, PAX8 inhibitor project, plate reader, dry powder samples (AID 743044); conditions: max activity: at 35 µM, hits give low values unless noted
[6] = IOSE-T80 ovarian epithelial cell cytotoxicity, dose response, cytotoxicity control for PAX8 inhibitor project, plate reader, dry powder samples (AID 743045);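 note: 0% = neutral control median and -100% = positive control median; more negative values mean more cell killing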
[7] = A2780 ovarian cancer cell cytotoxicity, dose response, cytotoxicity control, plate reader, dry powder samples (AID 743046);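 note: 0% = neutral control wells and -100% = cytotoxic reference compound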
[8] = cytotoxicity in OVCAR8 ovarian cancer cells, dose response, PAX8 project, cell-based, plate reader, dry powder samples (AID 743197)
[9] = cytotoxicity in PAX8-dependent RMG-1 cells, dose response, cell-based, cherry-pick (AID 687029;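 active = signal drop whose fitted half-maximal concentration is at most twice the top valid dose, in every test run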;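 note: cells exposed to compound for 96 hours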)
[10] = DNA binders by acridine orange displacement, dose response, counter-screen for EWS/Fli inhibitor project, biochemical, fluorescence polarization, cherry-pick (AID 720586;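 active = fitted curve reaches a 35% signal fall AC35 below twice the sample's top valid tested dose, actives reach about 48 µM in these data; inactive = the rest, including activity in the rising direction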;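 note: 0% = neutral control median and -100% = 10 µM mitoxantrone control median; lower polarization ratio signals compound binding to DNA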)
[11] = HepG2 cell cytotoxicity, dose response, cytotoxicity control, plate reader, cherry-pick, antagonist series (AID 743416);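 note: 0% = neutral control wells and -100% = positive control wells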

O=S(=O)(c1ccccc1F)N1CC[C@@H]2[C@H](CO)Nc3ccc(C4=CCCCC4)cc3[C@@H]21
inactive: outcome [1] | outcome [2] | outcome [3] | outcome [4] | max activity [5] 8.04% | outcome [6] | outcome [7] | outcome [8]

C[C@@H]1CN([C@H](C)CO)C(=O)c2cc(NC(=O)Cc3ccccc3)ccc2O[C@@H](C)CCCCO[C@H]1CN(C)Cc1ccc(C(F)(F)F)cc1
inactive: outcome [1] | outcome [2] | outcome [3] | outcome [4] | outcome [6] | outcome [7]

C[C@H](CO)N1C[C@H](C)[C@H](CN(C)CC2CCCCC2)OCCCC[C@H](C)Oc2ccc(NC(=O)Nc3ccccc3)cc2C1=O
inactive: outcome [9] | outcome [3] | outcome [6] | outcome [7] | outcome [8]

C[C@@H]1CCCCO[C@H](CN(C)Cc2ccncc2)[C@H](C)CN([C@H](C)CO)C(=O)c2cc(NC(=O)Nc3ccc(C(F)(F)F)cc3)ccc2O1
inactive: outcome [1] | outcome [2] | outcome [3] | outcome [4] | outcome [6] | outcome [7] | outcome [8]

C#CCN(C[C@@H]1[C@@H](OC(=O)NC2CCCC2)[C@@H](OC(=O)NC2CCCC2)Cn2c(=O)ccc(=O)n21)S(=O)(=O)c1ccc(C)cc1
inactive: outcome [9] | outcome [3]

O=C(C1CCC1)N1CCCCN2[C@H](CO)[C@H](c3ccc(-c4cccc(F)c4)cc3)[C@H]2C1
inactive: outcome [1] | outcome [2] | outcome [3] | outcome [4] | max activity [5] 7.58% [at 0.26 µM, hits give low values] | outcome [6] | outcome [7] | outcome [8]

Oc1ccc(C[C@H]2CNC(=S)N2CC2CCCN2C[C@H](Cc2ccc(O)cc2)N2C[C@H](Cc3ccccc3)N(CC3CCCCCC3)C2=S)cc1 (some centres not stated)
inactive: outcome [1] | outcome [2] | outcome [3]

O=C(CN1C(=O)c2ccccc2S1(=O)=O)c1ccc(Cl)cc1Cl
inactive: outcome [9] | outcome [3] | outcome [4] | outcome [5] | outcome [6] | outcome [7]

C[C@@H]1CCCCO[C@@H](CN(C)Cc2ccc(C(F)(F)F)cc2)[C@H](C)CN([C@@H](C)CO)C(=O)c2cc(NS(=O)(=O)c3ccc(Cl)cc3)ccc2O1
inactive: outcome [1] | outcome [2] | outcome [3] | outcome [4] | max activity [5] -25.4% [at 8 µM, hits give low values] | outcome [6] | outcome [7] | outcome [8]

C[C@H](CO)N1C[C@H](C)[C@@H](CN(C)S(=O)(=O)c2ccc(-c3ccccc3)cc2)OCc2cn(nn2)CCCC1=O
inactive: outcome [1] | outcome [2] | outcome [4] | max activity [5] -33.1% | outcome [6] | outcome [7] | outcome [8]

COc1ccc(CN(C)C[C@H]2OCCCC[C@H](C)Oc3ccc(NC(=O)Nc4ccc(C(F)(F)F)cc4)cc3C(=O)N([C@H](C)CO)C[C@H]2C)cc1
inactive: outcome [1] | outcome [2] | outcome [3] | outcome [6] | outcome [7]

C#CCN(C[C@@H]1[C@@H](OC(=O)NCc2ccccc2F)[C@@H](OC(=O)NCc2ccccc2F)Cn2c(=O)ccc(=O)n21)S(=O)(=O)c1ccc(C)cc1
inactive: outcome [1] | outcome [3]

CCCC#Cc1ccc([C@@H]2[C@@H](C#N)N(C(=O)C3CCCCC3)[C@H]2CO)cc1
inactive: outcome [1] | outcome [2] | outcome [4] | outcome [6] | outcome [7]

C[C@@H]1CN([C@H](C)CO)C(=O)c2cc(NC(=O)Nc3ccccc3)ccc2O[C@@H](C)CCCCO[C@H]1CN(C)Cc1ccc(C(F)(F)F)cc1
inactive: outcome [1] | outcome [2] | outcome [3] | outcome [7] | outcome [8]

CN1c2ccc(-c3cccc(C#N)c3)cc2[C@H]2[C@H](CCN2S(=O)(=O)c2ccccc2F)[C@H]1CO
inactive: outcome [1] | outcome [3] | outcome [6]

COc1ccc(S(=O)(=O)Nc2ccc3c(c2)C(=O)N([C@@H](C)CO)C[C@H](C)[C@@H](CN(C)C(=O)Nc2ccc(F)cc2)OCCCC[C@H](C)O3)cc1
inactive: outcome [1] | outcome [2] | outcome [4] | max activity [5] -15.3% | outcome [6] | outcome [7] | outcome [8]

COc1cccc(-c2ccc3c(c2)[C@H]2[C@H](CCN2S(=O)(=O)c2ccccc2F)[C@@H](CO)N3)c1
inactive: outcome [1] | outcome [2] | outcome [3] | outcome [6] | outcome [7]

C[C@@H]1CN([C@@H](C)CO)C(=O)Cc2cc(NC(=O)CCCCCC(=O)Nc3ccccc3N)ccc2O[C@@H]1CN(C)Cc1ccc(C(F)(F)F)cc1
inactive: outcome [1] | outcome [2] | outcome [4] | outcome [6] | outcome [7]

C[C@H](CO)N1C[C@H](C)[C@H](CN(C)CC2CCCCC2)Oc2ccc(NC(=O)CCCCCC(=O)Nc3ccccc3N)cc2CC1=O
inactive: AC35 [10]

CN(CCO)c1ccc(/C=N/Nc2nncc3ccccc23)cc1
inactive: AC35 [10]

CCn1c(/C=N/NC(=O)c2ccc(OC)cc2)nc2ccccc21
inactive: AC35 [10]

C[C@@H]1CN([C@H](C)CO)C(=O)c2cc(NC(=O)Nc3ccc(F)cc3)ccc2O[C@@H](C)CCCCO[C@@H]1CN(C)Cc1ccc(C(F)(F)F)cc1
inactive: outcome [1] | outcome [3] | outcome [4] | outcome [6] | outcome [7]

O=C(CN1C(=O)c2ccccc2S1(=O)=O)c1ccc2c(c1)OCCO2
inactive: outcome [1] | outcome [2] | outcome [3] | outcome [11]

C[C@@H]1CN([C@H](C)CO)C(=O)c2cc(NS(=O)(=O)c3ccc(Cl)cc3)ccc2O[C@@H](C)CCCCO[C@H]1CN(C)C(=O)Nc1ccc(C(F)(F)F)cc1
inactive: outcome [1] | outcome [3] | outcome [6]

C[C@@H]1CN([C@@H](C)CO)S(=O)(=O)c2ccc(C#Cc3ccncc3)cc2O[C@H]1CN(C)C(=O)Nc1ccc2c(c1)OCO2
inactive: outcome [1] | outcome [2] | outcome [3] | outcome [4] | outcome [8]

C[C@H]1CN([C@@H](C)CO)C(=O)Cc2cc(NC(=O)NC3CCCCC3)ccc2O[C@@H]1CN(C)Cc1ccc(-c2ccccc2)cc1
inactive: outcome [1] | outcome [2] | outcome [4] | max activity [5] 18.6% [at 1 µM, hits give low values] | outcome [6] | outcome [7] | outcome [8]

O=C(Nc1cccc(F)c1)N1CCCCN2[C@H](CO)[C@@H](c3ccc(C#Cc4ccccc4)cc3)[C@H]2C1
inactive: outcome [1] | outcome [2] | outcome [7] | outcome [8]

Cc1ccc(S(=O)(=O)Nc2ccc3c(c2)C(=O)N([C@@H](C)CO)C[C@@H](C)[C@@H](CN(C)Cc2ccc(C(=O)Nc4ccccc4N)cc2)O3)cc1
inactive: AC35 [10]

C[C@@H]1CCCCO[C@H](CN(C)S(=O)(=O)c2ccc(F)cc2)[C@H](C)CN([C@@H](C)CO)C(=O)c2cc(NS(=O)(=O)c3ccc(Cl)cc3)ccc2O1
inactive: outcome [1] | outcome [2] | outcome [4] | max activity [5] -28.2% | outcome [6] | outcome [7] | outcome [8]

C(=N\Nc1ccc2ccccc2n1)/c1ccc2c(c1)OCO2
inactive: AC35 [10]

C[C@H](CO)N1C[C@H](C)[C@@H](CN(C)C(=O)c2ccc3c(c2)OCO3)Oc2cc(C#Cc3ccccc3F)ccc2S1(=O)=O
inactive: outcome [1] | outcome [3] | outcome [4] | max activity [5] -4.28% | outcome [6] | outcome [7] | outcome [8]

COc1cc(-c2cnc3c(NC=O)cc(-c4cccc(NC(C)=O)c4)cn23)cc(OC)c1OC
inactive: outcome [1] | outcome [3]

C[C@@H]1CCCCO[C@@H](CN(C)Cc2ccc(Cl)c(Cl)c2)[C@@H](C)CN([C@@H](C)CO)C(=O)c2cc(NC(=O)Nc3ccccc3)ccc2O1
inactive: outcome [1] | outcome [2] | outcome [3] | outcome [6] | outcome [7] | outcome [8]

C[C@@H]1CCCCO[C@H](CN(C)Cc2ccc(C(F)(F)F)cc2)[C@@H](C)CN([C@@H](C)CO)C(=O)c2cc(NC(=O)Nc3ccc(F)cc3)ccc2O1
inactive: outcome [1] | outcome [3] | outcome [6]

C[C@@H]1CCCCO[C@H](CN(C)Cc2ccc(C(F)(F)F)cc2)[C@@H](C)CN([C@@H](C)CO)C(=O)c2cc(NC(=O)Cc3ccccc3)ccc2O1
inactive: outcome [1] | outcome [2] | outcome [3] | outcome [6] | outcome [7] | outcome [8]

C[C@@H]1CCCCO[C@H](CN(C)Cc2ccc(Cl)c(Cl)c2)[C@@H](C)CN([C@@H](C)CO)C(=O)c2cc(NC(=O)Nc3ccccc3)ccc2O1
inactive: outcome [1] | outcome [3] | outcome [4] | max activity [5] 15.8% [at 0.26 µM, hits give low values] | outcome [6] | outcome [7] | outcome [8]

O=C(Nc1ccc(F)cc1)N1CC(=O)N2[C@@H](CO)[C@H](c3ccc(-c4ccc(F)cc4)cc3)[C@@H]2C1
inactive: outcome [1] | outcome [3] | outcome [4] | outcome [7]

Cc1cccc(-c2ccc(C3[C@@H]4CN(C(=O)Nc5ccc(C(F)(F)F)cc5)C[C@H]3N4)cc2)c1 (some centres not stated)
inactive: outcome [1] | outcome [2] | outcome [7]

COc1ccc(OC)c(Cc2cnc3nc(N)nc(N)c3c2C)c1
inactive: AC35 [10]

C[C@@H]1CN([C@H](C)CO)C(=O)c2cc(NC(=O)Nc3ccc(F)cc3)ccc2O[C@@H](C)CCCCO[C@H]1CN(C)Cc1ccc(C(F)(F)F)cc1
inactive: outcome [1] | outcome [3] | outcome [4] | outcome [6] | outcome [7] | outcome [8]

COc1ccccc1C#Cc1ccc2c(c1)O[C@@H](CN(C)Cc1ccncc1)[C@H](C)CN([C@H](C)CO)S2(=O)=O
inactive: outcome [1] | outcome [2] | outcome [6] | outcome [7]

C[C@H](CO)N1C[C@H](C)[C@H](CN(C)Cc2ccc(C(F)(F)F)cc2)Oc2ccc(NC(=O)CCCCCC(=O)Nc3ccccc3N)cc2CC1=O
inactive: AC35 [10]

C[C@@H]1CCCCO[C@H](CN(C)C(=O)Nc2cccc3ccccc23)[C@H](C)CN([C@@H](C)CO)C(=O)c2cc(NS(=O)(=O)c3ccc(Cl)cc3)ccc2O1
inactive: outcome [1] | outcome [2] | outcome [6] | outcome [7]

C[C@H]1CCCCO[C@H](CN(C)C(=O)Nc2cccc3ccccc23)[C@@H](C)CN([C@@H](C)CO)C(=O)c2cc(NS(=O)(=O)c3ccc(Cl)cc3)ccc2O1
inactive: outcome [1] | outcome [2] | outcome [3] | max activity [5] -25.9% | outcome [6] | outcome [7]
